The source of these data is PubChem BioAssay (NCATS).

Inconclusive results are not listed. Values without a mark were called inactive. Calls of active or inactive are those of the source. Calls follow the shape of the dose curve; as a rule, active = well fitted inhibition curve with a large enough effect; inconclusive = small, poorly fitted or top-dose-only effect; inactive = no such curve, though single readings can be large or run the other way. Where a SMILES comes first, the peptide text is derived from it. [ ]: non-standard residue; d: D form. ξ: configuration not given here. ξPhe(βξ-Me) = CC(c1ccccc1)C(N)C(=O)O; PhLac = O=C(O)[CH](O)Cc1ccccc1; NMeV = CN[CH](C(=O)O)C(C)C; GABA = NCCCC(=O)O
% is scaled to controls: 0 for no effect and ±100 for the full control effect.

The test can be described thus: Primary qHTS for inhibitors of nuclear receptor binding SET domain protein 2 (NSD2) in an RCH-ACV wild type WT cells (2C) (AID 1645877). Also: nearly all actives have a fitted effect of over 70% in size. As to conditions: RCH-ACV (leukaemia line) NSD2 WT (2C) viability, CellTiter-Glo, 72 h; series mostly up to 44.9 µM; activity change, negative = cell killing: at the top concentration. A general note: Quantitative high-throughput screening tests each substance at several concentrations.
Take `CC(C)CC1NC(=O)C(C(C)c2ccccc2)NC(=O)C(C(C)C)NC(=O)C(C)NC(=O)CCCNC(=O)C(Cc2c[nH]c3ccccc23)NC(=O)C(C)NC1=O` (stereo not drawn) (cyclo([GABA]AV[ξPhe(βξ-Me)]LAW); configuration not given here): the “outcome” value was “inactive [at 17.3 µM]”.

For the compound `CC(C)[C@@H](C)/C=C/[C@@H](C)[C@H]1CC[C@H]2C3=CC=C4C[C@@H](O)CC[C@]4(C)[C@H]3CC[C@]12C`, the “activity change, negative = cell killing” value was 4.87% [at 17.3 µM].

Consider `COc1ccc2c3c1O[C@H]1C[C@@H](O)C=C[C@@]31CCN(C)C2`, for which the compound was classed as inactive.

Consider `CC1=CC(=O)OC(C)(CC(C)(O)C(=O)O)C1` (stereo unspecified), for which the “activity change, negative = cell killing” value is -14.7%.

As to `CC(C)C(C(=O)N1CCCC1C(=O)O)N(C)C(=O)C(O)Cc1ccccc1` (stereo unspecified) (H-[PhLac]-[NMeV]-Pro-OH; configuration not given here), the “activity change, negative = cell killing” value was 3.18%.

For `COc1ccc(/C=C/C(=O)O[C@@H]2[C@@H](OC(C)=O)[C@@H](OC(C)=O)[C@H](O[C@H]3[C@@H]4C=CO[C@@H](O[C@@H]5O[C@H](CO)[C@@H](O)[C@H](O)[C@H]5O)[C@@H]4[C@@]4(CO)O[C@@H]34)O[C@H]2C)cc1O`, the “outcome” value is “inactive [at 17.3 µM]”.

On to `C[C@@H]1O[C@@H](O[C@H]2[C@H](O[C@H]3CO[C@@H](O[C@H]4CC[C@@]5(C)C(CC[C@]6(C)C5CC[C@]57OC[C@@]8(CC[C@](C)(CO)CC85)[C@H](O)C[C@]76C)C4(C)C)[C@H](O[C@@H]4O[C@H](CO)[C@@H](O)[C@H](O)[C@H]4O)[C@H]3O)O[C@H](CO)[C@@H](O)[C@@H]2O)[C@H](O)[C@H](O)[C@H]1O` (stereo partly specified), for which the outcome was “inactive [at 9.23 µM]”.

For `CC12CCC3C(C)(C)C(O)CCC3(C)C1Cc1c(oc(C(=O)O)cc1=O)O2` (stereo unspecified), the “activity change, negative = cell killing” value was -10.9%.

Turning to `CC(=O)OC[C@@]12[C@H](O)C[C@@H](C)[C@]3(C[C@@H](c4ccoc4)OC3=O)[C@H]1C[C@H](O)C[C@]21CO1`, the “activity change, negative = cell killing” value is -7.93% [at 17.3 µM].

Consider `OC[C@H]1O[C@@H](OCCc2ccc(O)cc2)[C@H](O)[C@@H](O)[C@@H]1O`, for which the “activity change, negative = cell killing” value was -11.5%.

Take `CN1C(=O)c2ccccc2NC(=O)[C@]12O[C@@H]2c1cccc(O)c1`: the “activity change, negative = cell killing” value is -4.67%.

As to `O=C(/C=C/c1ccc(O)c(O)c1)OCc1ccccc1O[C@@H]1O[C@H](CO)[C@@H](O)[C@H](O)[C@H]1O`, the “activity change, negative = cell killing” value was -11.9% [at 17.3 µM].

For `COc1cc(/C=C/C(=O)O[C@H]2[C@H](OC(=O)/C=C/c3cc(OC)c(O)c(OC)c3)O[C@H](CO[C@@H]3O[C@H](CO)[C@@H](O)[C@H](O)[C@H]3O)[C@@H](O)[C@@H]2O)ccc1O`, the “outcome” value is “inactive [at 17.3 µM]”.

For the compound `CC1C/C=C/C=C\CCCCC(O)C/C=C/C(=O)O1` (stereo unspecified), the “activity change, negative = cell killing” value was -7.07%.

On to `C/C=C(\C)C(=O)O[C@@H]1CC2[C@@H](CC=C3C[C@@H](O[C@H]4C[C@H](OC)[C@H](O[C@H]5C[C@H](OC)[C@H](O[C@H]6C[C@H](OC)[C@H](O[C@H]7C[C@@H](OC)[C@H](O[C@@H]8O[C@H](CO)[C@@H](O)[C@H](O)[C@H]8O)[C@@H](C)O7)[C@@H](C)O6)[C@@H](C)O5)[C@@H](C)O4)CC[C@@]32C)[C@@]2(O)CC[C@H](C(C)=O)[C@@]12C` (stereo partly specified), for which the activity change, negative = cell killing was -18.8% [at 9.23 µM].

For the compound `CC(=O)OCCC(C)CCC1C(C)(O)CCC2C(C)(C)CCCC21C` (stereo unspecified), the “activity change, negative = cell killing” value was -15.9%.

Turning to `CC(C)[C@H]1CCC(CO)=C[C@@H]1/C=C(\CO)C(=O)O`, the “activity change, negative = cell killing” value was 3.16%.

For the compound `CO[C@@]12CC3[C@@H]([C@@H](O)[C@@H](OC(C)=O)C4[C@](C)(COC(C)=O)CCC[C@]34C)[C@@H](C)C1=CC(=O)O2` (stereo partly specified), the “activity change, negative = cell killing” value is -5.69% [at 17.3 µM].

In the case of `CC1CCC2(NC1)OC1C(=O)C3C4CCC5CC(O[C@@H]6O[C@H](CO)[C@@H](O)[C@H](O)[C@H]6O[C@@H]6O[C@@H](C)[C@H](O)[C@@H](O)[C@H]6O)CCC5(C)C4CCC3(C)C1C2C` (stereo partly specified), the “activity change, negative = cell killing” value was -17.2% [at 17.3 µM].

As for `C=C1CCC2C(C)(COC3OC(COC(=O)CC(=O)O)C(O)C(O)C3O)CCCC2(C)C1CCC1=CCOC1=O` (stereo unspecified), the “activity change, negative = cell killing” value was -2.56% [at 17.3 µM].

`CC1=C2[C@@H]([C@H](C)CC[C@H]2/C=C(\C)C(=O)O)[C@H](O)C1`: the “activity change, negative = cell killing” value is -7.41%.

Take `CC1(C)CC2C(O)C3=C(CC(C)(O)C2C1)C(=O)OC3O` (stereo unspecified): the “activity change, negative = cell killing” value was 1.36%.

As for `C=C(C)C1CC2(CO)C(=CC1=O)CCC(O)C2C` (stereo unspecified), the “activity change, negative = cell killing” value was -4.86%.

As to `C=C1C2(CCC(=O)OC2(C)C)CC(OC(=O)/C(C)=C/C)C2(C)C13OC14C(=O)OC(C)(C(=O)C12C(=O)OC4C)C3OC(C)=O` (stereo unspecified), the “outcome” value is “inactive [at 17.3 µM]”.

Take `CC1(C(=O)O)CCCC2(C)C1CCC13CC(CCC21)C1(CO)OC31` (stereo unspecified): the “activity change, negative = cell killing” value was -12.5%.

As for `CC(C)CC(=O)O[C@@H]1OC=C(CO[C@@H]2O[C@H](CO[C@@H]3O[C@H](CO)[C@@H](O)[C@H](O)[C@H]3O)[C@@H](O)[C@H](O)[C@H]2O)[C@H]2C[C@H](O)[C@@H](CO)[C@@H]12`, the “activity change, negative = cell killing” value is -10.3% [at 17.3 µM].
